Only some compounds are listed: those with a hit (about 4.7% of all), similar ones and a draw of the others.
RecA splice inh: Mtb RecA intein splicing inhibitors, primary screen, biochemical, fluorescence, HTS. cell-free RecA intein splicing. inhibition, % (test concentration not listed). 290,000 compounds, 0.75% hits. AID 2221, 2009; in the data active = inhibition above about 30%;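 note: 0% = vehicle wells and 100% = reference inhibitor control wells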
GDH-TPI counter-1: GDH-TPI coupling enzyme inhibitors, primary screen, artefact control for M. tuberculosis FBA inhibitor project, biochemical, absorbance, full deck; GDH-TPI coupled enzyme counterscreen, NADH absorbance; inhibition, % at 4.8 µM; 360,000 compounds, 1.2% hits;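 note: 0% = DMSO wells and 100% = wells lacking the enzyme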
3CLpro inhibitor: SARS-CoV 3CLpro protease inhibitors, primary screen, biochemical, quenched FRET | Replicase polyprotein 1ab (Severe acute respiratory syndrome coronavirus), P0C6X7 | recombinant SARS-CoV 3CLpro, quenched FRET peptide cleavage | inhibition, % at 6 µM | 290,000 compounds, 0.14% hits | AID 1706, 2009; in the data active = inhibition above about 12%
CCHF vOTU inh: CCHFV vOTU protease inhibitors, primary screen, biochemical, Pep-AMC substrate, fluorescence. Crimean-Congo hemorrhagic fever virus L polyprotein viral ovarian tumor (vOTU) protease …. inhibition, % at 11.5 µM. 370,000 compounds, 0.55% hits. AID 651958, 2012; note: 0% = vehicle wells with enzyme and 100% = no enzyme wells
DUSP3 inh: VHR1 phosphatase inhibitors, primary screen, biochemical, absorbance, uHTS | recombinant VHR phosphatase, pNPP absorbance | 290,000 compounds, 0.52% hits | inhibition, % at 13.3 µM; in the data active = inhibition above about 50%
Target sequence (P51452 whole entry, looked up): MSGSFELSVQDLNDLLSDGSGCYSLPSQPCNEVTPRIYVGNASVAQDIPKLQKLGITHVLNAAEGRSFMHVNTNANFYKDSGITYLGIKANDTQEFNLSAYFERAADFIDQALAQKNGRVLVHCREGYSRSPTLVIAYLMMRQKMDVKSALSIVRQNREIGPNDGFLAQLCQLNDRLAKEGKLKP
Mtb FBA inh: Mtb FBA enzyme inhibitors, primary screen, biochemical, fluorescence, strain H37Rv; 360,000 compounds, 2.3% hits; AID 588726, 2011; inhibition, % at 1 µM; Fructose-bisphosphate aldolase (Mycobacterium tuberculosis (strain ATCC 25618 / H37Rv)), …; purified M. tuberculosis FBA, fluorescence read-out; in the data active = inhibition above about 27%;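 note: 0% = vehicle and 100% = reference inhibitor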
Target sequence (P9WQA3 whole entry, looked up): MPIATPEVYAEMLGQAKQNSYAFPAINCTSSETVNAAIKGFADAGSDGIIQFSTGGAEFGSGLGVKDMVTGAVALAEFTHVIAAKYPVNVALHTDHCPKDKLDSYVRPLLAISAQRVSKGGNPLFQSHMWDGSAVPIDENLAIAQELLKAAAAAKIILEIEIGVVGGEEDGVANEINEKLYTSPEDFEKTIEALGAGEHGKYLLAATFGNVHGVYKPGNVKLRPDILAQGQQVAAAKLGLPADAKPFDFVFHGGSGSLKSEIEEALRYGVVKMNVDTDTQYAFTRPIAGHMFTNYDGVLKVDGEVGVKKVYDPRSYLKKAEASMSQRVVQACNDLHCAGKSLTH
Mtb FBA inh conf: M. tuberculosis aldolase blockers, biochemical, fluorescence, strain H37Rv, confirmation. shares compounds with Mtb FBA inh. AID 651616, 2012. purified M. tuberculosis FBA, fluorescence read-out. 5,600 compounds, 78% hits. inhibition, % at 1 µM; in the data active = inhibition above about 27%;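 note: 0% = vehicle wells and 100% = reference inhibitor wells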
GDH-TPI counter-2: GDH-TPI coupling enzyme inhibitors, artefact control for M. tuberculosis FBA inhibitor project, biochemical, fluorescence, high throughput; shares compounds with Mtb FBA inh; GDH-TPI coupled enzyme counterscreen; inhibition, % at 1 µM; 5,600 compounds, 81% hits; AID 652141, 2013; in the data active = inhibition above about 10%
GDH-TPI dose: GDH-TPI coupling enzyme inhibitors, dose response, artefact control for M. tuberculosis FBA inhibitor project, biochemical, fluorescence, IC50. shares compounds with Mtb FBA inh. GDH-TPI coupled enzyme assay, artifact counterscreen. IC50, µM. 170 compounds, 79% hits. AID 652145, 2013; call rule not given here
Active calls of the source: *; i = inactive; x = no result given; + = active, no number. Cut-off read from the data, not from the text of the source, unless noted: active = inhibition above about 30%; inactive = the rest.

SMILES | RecA splice inh | GDH-TPI counter-1 | 3CLpro inhibitor | CCHF vOTU inh | DUSP3 inh | Mtb FBA inh | Mtb FBA inh conf | GDH-TPI counter-2 | others
Nc1ccc2oc3ccccc3c2c1 | 4.3 | 4.7 | -3.0 | -13.4 | 21.2 | 27.2* | 2.1 | -8.7
CC1(C(=O)NS(=O)(=O)c2cccs2)CCN1C(=O)c1ccco1 (stereo unspecified) | x | -0.9 | x | -4.6 | x | 6.8 | x | x
CCN1C[C@]2(COC(=O)c3ccccc3N)CC[C@H](OC)C34[C@@H]5C[C@H]6[C@H](OC)[C@@H]5[C@](O)(C[C@@H]6OC)[C@@](O)([C@H]13)[C@@H](OC)[C@@H]42 | -2.0 | 2.0 | -5.5 | -48.0 | 27.1 | 43.1* | 59.2* | 39.2*
COC(=O)N1Cc2ccnnc2CC1c1ccccc1-c1ccc(OC)cc1 (stereo unspecified) | x | x | x | 3.6 | x | x | x | x
CC1C(=O)N(Cc2cn(Cc3ccco3)nn2)CCS(=O)(=O)N1Cc1ccc(-c2ccc(Cl)cc2)cc1 (stereo unspecified) | x | -2.4 | x | -1.1 | x | -0.7 | x | x
CNS(=O)(=O)c1ccc2c3c(cccc13)C(=O)N2 | -154.4 | 17.1 | 2.2 | -114.0 | 20.5 | 55.9* | 17.3 | 4.3 | GDH-TPI dose=2.89*
C=CCN1C(=O)/C(=C/C=C2/N(CC)c3ccc(S(=O)(=O)N(C)C)cc3N2CC)SC1=S | 11.8 | 2.7 | 3.6 | -12.9 | 21.2 | 3.5 | x | x
CCC(=O)Nc1c(C#N)c2nc3ccccc3nc2n1-c1ccc(C)cc1 | x | 11.3 | x | -52.1 | x | 37.6* | 80.0* | 84.2*
CN(C)c1oc(-c2ccc(OCc3ccccc3)cc2)nc1C#N | -0.7 | 25.6 | -3.8 | -14.0 | -16.7 | 109.5* | -5.7 | -5.2
Cc1c(C)c2cc(Cl)c(O)c(CN3CCCCC3)c2oc1=O | -29.9 | x | 0.6 | x | 4.2 | x | x | x
CCc1nc(N2CCN(C(C)=O)CC2)c2c3c(sc2n1)CC(C(C)(C)C)CC3 (stereo unspecified) | 1.2 | 4.6 | 0.4 | -10.3 | 4.1 | 2.9 | x | x
COC(=O)c1cc2c(c3c4cc(F)ccc4n(S(=O)(=O)c4ccc(C)cc4)c13)C(=O)N(Cc1ccccc1)C2 | x | x | x | 12.0 | x | x | x | x
CCOC(=O)c1[nH]c2ccc(OC)cc2c1NC(=O)OC | -2.0 | -1.4 | -0.2 | -18.0 | -9.8 | 38.1* | + | 145.6*
COc1ccc(CN2C(=O)Cc3c2nc(N)c2c(N)nc(N4CCOCC4)c(C#N)c32)cc1 | -45.4 | 5.6 | -1.1 | 18.4 | 26.3 | 41.3* | + | +
NS(=O)(=O)c1cc(C(=O)OCC(=O)N2CCc3ccccc3C2)ccc1Cl | x | 4.4 | x | 9.8 | x | 6.5 | x | x
CCN(CC(=O)NCc1cccs1)C(=O)/C=C/c1cc(OC)ccc1OC | x | 21.2 | x | -64.0 | x | 37.3* | 154.8* | 115.4*
C[C@]12c3[nH]c4cc(-c5ccco5)ccc4c3CCN1C(=O)[C@@H](CC(=O)NCc1ccco1)C[C@@H]2C(=O)N1CCCCC1 | x | -1.4 | x | -15.5 | x | 32.4* | 117.0* | 70.3*
CCCCN(CC)Cc1c(O)ccc2c3c(c(=O)oc12)CCC3 | -61.2 | 21.9 | 2.1 | -308.8 | 13.1 | x | x | x
CCOc1ccc(-c2nnc(-c3ccccc3)o2)cc1 | -3.8 | 3.8 | 3.2 | -2.2 | 31.3 | 90.9* | 88.4* | 73.5*
CCOP(=O)(OCC)c1nc(-c2ccccc2Cl)oc1N1CCOCC1 | 0.1 | -6.2 | -0.1 | -5.0 | 28.4 | 4.8 | x | x
CCCCOCCCNC(=O)C[C@H]1C[C@@]2(C(=O)OC)C(=C[C@H](C3CCCC3)O[C@@H]2C)N(Cc2ccc(Cl)cc2Cl)C1=O | x | x | x | 23.3 | x | x | x | x
Cc1ccc(-c2c(NC(=O)c3ccco3)oc3ccccc3c2=O)cc1 | 0.2 | 26.7 | 4.4 | 25.0 | 5.3 | 1.5 | x | x
Cc1cc2oc(=O)c(CC(=O)NCCCO)c(C)c2c2occ(C(C)(C)C)c12 | 2.7 | 9.7 | -1.3 | -42.7 | x | 30.9* | 56.9* | 54.1*
CCC(=O)N(Cc1ccco1)C1CC(=O)N(c2ccccc2)C1=O (stereo unspecified) | -1.2 | 6.1 | -3.1 | 2.3 | -5.4 | 3.2 | x | x
CC(C)(CO)NS(=O)(=O)c1ccc2c(c1)oc(=O)c1cc(S(=O)(=O)NC(C)(C)CO)ccc12 | x | 9.1 | 3.2 | 7.0 | -14.0 | 81.0* | 4.6 | -10.0
SMILES | RecA splice inh | GDH-TPI counter-1 | 3CLpro inhibitor | CCHF vOTU inh | DUSP3 inh | Mtb FBA inh | Mtb FBA inh conf | GDH-TPI counter-2 | others
COc1ccc2c(c1)cc(C(=O)N[C@@H](CCSC)C(=O)N1CCC[C@H]1C(=O)O)n2C | x | 8.8 | 0.2 | -27.1 | 12.5 | 111.1* | 0.5 | -1.4
Cc1nc2cc(-c3cccs3)[nH]n2c(=O)c1C | 0.4 | 1.5 | 1.1 | x | x | 45.9* | 11.1 | 2.0 | GDH-TPI dose=5.65*
COC(=O)[C@]12CCCCC=C1N(Cc1ccccc1)C(=O)[C@H](CC(=O)NCCc1ccccc1OC)C2 | x | x | x | 7.1 | x | x | x | x
COC(=O)[C@H](CC(C)C)N(CCCc1cn(CC2CCCCC2)nn1)S(=O)(=O)c1ccc(F)cc1Br | x | x | x | 19.8 | x | x | x | x
Cc1cc(C)c(NC(=O)c2cn3c4c(c(N5CCN(C)CC5)c(F)cc4c2=O)OCC3C)c(C)c1 (stereo unspecified) | -3.4 | 5.6 | 0.6 | -13.1 | 1.5 | 27.6* | + | +
N#C/C(=C\c1cccnc1)c1ccccn1 | 0.9 | 4.3 | -2.4 | -7.1 | 9.5 | 37.3* | 45.5* | 41.4*
NC(=O)[C@H](Cc1cc2ccccc2s1)NC(=O)[C@@H]1CC2(CC(c3cccc(NC(=O)[C@@H]4CCC(=O)N4)c3)=NO2)CN1C(=O)/C=C/Sc1ccccc1 (stereo partly specified) | 7.9 | 6.0 | -1.2 | -0.2 | 4.7 | 0.0 | x | x
COc1ccc(-c2nn(CCC#N)cc2C(=O)Nc2cccc(C(=O)O)c2)cc1OC | 3.0 | -6.2 | -1.1 | 6.8 | -1.9 | 1.5 | x | x
CCC(CO)Nc1ccn2nc(-c3cccs3)cc2n1 (stereo unspecified) | x | 7.5 | x | -25.9 | x | 38.8* | + | +
NC(=O)CC(NC(=O)Cc1ccc(Br)cc1)c1ccc(NCCN2CCCCC2)c([N+](=O)[O-])c1 (stereo unspecified) | 0.2 | -16.1 | 5.0 | 1.5 | 36.0 | 1.9 | x | x
Cc1[nH]c(=O)[nH]c(=O)c1S(=O)(=O)Nc1cccc(C(F)(F)F)c1 | -1.4 | 13.8 | -0.1 | 1.8 | 22.5 | -2.4 | x | x
CCCn1c(-c2ccc(OC)cc2)nc2c(=O)n(C)c(=O)[nH]c21 | -0.7 | -1.7 | 2.5 | -2.9 | 25.4 | 70.7* | 1.4 | -9.3
COc1ccc2[nH]c(=O)c(CN(CCO)C(=O)c3cccs3)cc2c1 | x | 7.5 | -5.0 | 12.9 | 0.8 | 8.1 | x | x

Source: PubChem BioAssay (several laboratories)
